From ChEMBL document CHEMBL1961873, “Compounds: GSK PKIS; Assays: Nanosyn kinase panel” (2012) come the findings set out here.

Broadly, the inhibition is the drop in the measured response relative to a control, in per cent.

The target of assay [1] is Tyrosine-protein kinase SYK (Homo sapiens) (UniProt P43405). The conditions noted are these: at 1 µM.
Assay [2] concerns the target T1, Tyrosine-protein kinase Tec (Homo sapiens) (UniProt P42680).
T1 sequence (whole entry): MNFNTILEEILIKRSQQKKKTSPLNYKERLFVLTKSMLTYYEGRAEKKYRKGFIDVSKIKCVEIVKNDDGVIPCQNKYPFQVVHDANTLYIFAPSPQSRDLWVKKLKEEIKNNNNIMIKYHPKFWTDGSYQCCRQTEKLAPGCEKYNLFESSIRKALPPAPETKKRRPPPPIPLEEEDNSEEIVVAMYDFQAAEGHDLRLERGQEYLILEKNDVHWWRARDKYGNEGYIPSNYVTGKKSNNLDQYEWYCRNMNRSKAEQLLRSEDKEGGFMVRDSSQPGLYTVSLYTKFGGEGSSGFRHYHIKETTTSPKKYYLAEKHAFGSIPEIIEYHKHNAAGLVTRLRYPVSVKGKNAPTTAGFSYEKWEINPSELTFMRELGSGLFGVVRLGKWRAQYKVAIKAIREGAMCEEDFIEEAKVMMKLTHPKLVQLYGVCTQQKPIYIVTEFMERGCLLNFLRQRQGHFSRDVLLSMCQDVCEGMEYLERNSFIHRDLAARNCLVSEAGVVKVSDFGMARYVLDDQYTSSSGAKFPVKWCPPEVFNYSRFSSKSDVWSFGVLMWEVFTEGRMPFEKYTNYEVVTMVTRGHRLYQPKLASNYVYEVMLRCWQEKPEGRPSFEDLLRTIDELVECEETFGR
The settings on record: at 0.1 µM.

In assay [3] the target is T1, Tyrosine-protein kinase Tec (Homo sapiens). The conditions noted are these: at 1 µM.
The target in assay [4] is Angiopoietin-1 receptor (Homo sapiens) (UniProt Q02763). The conditions noted are these: at 0.1 µM.
Assay [5] shares this target. The settings on record: at 1 µM.
Assay [6] deals with T2, Non-receptor tyrosine-protein kinase TNK1 (Homo sapiens) (UniProt Q13470).
T2 sequence (whole entry): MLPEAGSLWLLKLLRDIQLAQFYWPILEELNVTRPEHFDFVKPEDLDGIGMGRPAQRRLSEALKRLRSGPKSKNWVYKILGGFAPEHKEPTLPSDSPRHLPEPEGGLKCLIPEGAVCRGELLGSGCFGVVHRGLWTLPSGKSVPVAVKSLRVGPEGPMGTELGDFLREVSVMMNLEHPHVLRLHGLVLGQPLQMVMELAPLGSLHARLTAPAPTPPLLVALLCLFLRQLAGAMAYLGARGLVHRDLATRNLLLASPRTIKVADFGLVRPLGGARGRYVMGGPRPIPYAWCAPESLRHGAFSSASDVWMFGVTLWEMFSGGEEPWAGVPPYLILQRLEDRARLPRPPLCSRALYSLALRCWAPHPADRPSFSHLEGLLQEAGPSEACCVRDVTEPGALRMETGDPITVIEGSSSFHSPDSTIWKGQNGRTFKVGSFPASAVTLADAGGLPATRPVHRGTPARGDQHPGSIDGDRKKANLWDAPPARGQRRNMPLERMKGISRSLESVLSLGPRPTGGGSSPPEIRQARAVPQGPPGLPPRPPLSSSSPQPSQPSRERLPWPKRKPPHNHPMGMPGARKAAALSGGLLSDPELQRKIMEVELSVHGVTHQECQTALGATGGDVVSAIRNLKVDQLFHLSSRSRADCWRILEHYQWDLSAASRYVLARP
The conditions noted are these: at 0.1 µM.

The target of assay [7] is T2, Non-receptor tyrosine-protein kinase TNK1 (Homo sapiens). The settings on record: at 1 µM.
The target in assay [8] is Activated CDC42 kinase 1 (Homo sapiens) (UniProt Q07912). The conditions noted are these: at 0.1 µM.
Activated CDC42 kinase 1 (Homo sapiens), sequence (Q07912 whole entry, looked up): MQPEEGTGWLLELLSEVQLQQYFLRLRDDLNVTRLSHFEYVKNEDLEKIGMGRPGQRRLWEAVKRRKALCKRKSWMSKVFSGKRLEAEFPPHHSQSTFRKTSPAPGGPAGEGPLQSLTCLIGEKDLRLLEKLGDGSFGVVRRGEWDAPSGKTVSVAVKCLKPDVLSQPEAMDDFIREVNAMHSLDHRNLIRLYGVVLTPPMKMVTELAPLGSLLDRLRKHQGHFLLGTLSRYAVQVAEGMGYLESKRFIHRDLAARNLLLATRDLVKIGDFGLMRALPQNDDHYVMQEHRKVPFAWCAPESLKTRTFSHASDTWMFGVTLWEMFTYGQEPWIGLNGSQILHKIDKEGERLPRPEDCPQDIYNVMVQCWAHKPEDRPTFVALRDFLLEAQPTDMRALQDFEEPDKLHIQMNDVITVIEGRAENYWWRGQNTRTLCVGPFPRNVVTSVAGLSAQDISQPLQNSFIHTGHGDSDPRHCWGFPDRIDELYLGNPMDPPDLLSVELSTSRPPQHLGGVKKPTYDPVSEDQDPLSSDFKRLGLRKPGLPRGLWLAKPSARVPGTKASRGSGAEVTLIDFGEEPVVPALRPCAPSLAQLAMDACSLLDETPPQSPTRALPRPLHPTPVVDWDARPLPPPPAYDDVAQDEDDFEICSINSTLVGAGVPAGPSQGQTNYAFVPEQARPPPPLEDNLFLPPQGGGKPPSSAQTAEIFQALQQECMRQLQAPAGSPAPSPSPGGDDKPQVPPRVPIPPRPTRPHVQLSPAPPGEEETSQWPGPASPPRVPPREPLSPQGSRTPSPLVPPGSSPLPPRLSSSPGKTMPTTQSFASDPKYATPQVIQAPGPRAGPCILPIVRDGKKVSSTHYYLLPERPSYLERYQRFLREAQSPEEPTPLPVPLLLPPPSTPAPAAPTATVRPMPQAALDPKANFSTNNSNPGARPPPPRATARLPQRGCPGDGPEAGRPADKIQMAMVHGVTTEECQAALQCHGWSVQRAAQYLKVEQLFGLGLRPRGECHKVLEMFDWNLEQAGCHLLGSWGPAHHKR
Assay [9] shares this target. The settings on record: at 1 µM.
The target in assay [10] is High affinity nerve growth factor receptor (Homo sapiens) (UniProt P04629). The conditions noted are these: at 0.1 µM.
High affinity nerve growth factor receptor (Homo sapiens), sequence (P04629 33-796 limits assumed): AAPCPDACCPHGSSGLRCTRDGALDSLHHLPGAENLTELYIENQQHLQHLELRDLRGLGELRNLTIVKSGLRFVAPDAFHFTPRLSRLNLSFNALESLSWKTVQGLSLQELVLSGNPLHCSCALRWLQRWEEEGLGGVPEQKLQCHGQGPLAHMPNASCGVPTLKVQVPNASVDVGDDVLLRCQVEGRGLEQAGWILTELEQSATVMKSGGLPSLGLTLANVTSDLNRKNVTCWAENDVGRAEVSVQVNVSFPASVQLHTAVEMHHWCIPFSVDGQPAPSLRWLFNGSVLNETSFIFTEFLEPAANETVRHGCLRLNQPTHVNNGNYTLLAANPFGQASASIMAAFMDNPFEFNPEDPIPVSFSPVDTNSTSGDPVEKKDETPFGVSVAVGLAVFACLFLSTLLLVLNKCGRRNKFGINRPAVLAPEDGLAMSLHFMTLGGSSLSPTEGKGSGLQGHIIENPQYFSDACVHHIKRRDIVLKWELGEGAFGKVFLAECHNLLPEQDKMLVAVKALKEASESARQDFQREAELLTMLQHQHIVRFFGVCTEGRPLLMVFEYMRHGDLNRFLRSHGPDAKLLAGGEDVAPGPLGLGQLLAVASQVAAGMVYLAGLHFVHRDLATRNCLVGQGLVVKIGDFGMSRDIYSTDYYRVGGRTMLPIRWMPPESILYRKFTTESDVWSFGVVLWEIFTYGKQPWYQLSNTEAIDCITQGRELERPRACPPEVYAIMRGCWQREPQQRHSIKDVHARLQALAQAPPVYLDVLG
The target is the same in assay [11]. The settings on record: at 1 µM.
Assay [12] concerns the target BDNF/NT-3 growth factors receptor (Homo sapiens) (UniProt Q16620). The conditions noted are these: at 0.1 µM.
For assay [13] the target is unchanged. The settings on record: at 1 µM.
In assay [14] the target is NT-3 growth factor receptor (Homo sapiens) (UniProt Q16288). The settings on record: at 0.1 µM.
NT-3 growth factor receptor (Homo sapiens), sequence (Q16288 32-839 limits assumed): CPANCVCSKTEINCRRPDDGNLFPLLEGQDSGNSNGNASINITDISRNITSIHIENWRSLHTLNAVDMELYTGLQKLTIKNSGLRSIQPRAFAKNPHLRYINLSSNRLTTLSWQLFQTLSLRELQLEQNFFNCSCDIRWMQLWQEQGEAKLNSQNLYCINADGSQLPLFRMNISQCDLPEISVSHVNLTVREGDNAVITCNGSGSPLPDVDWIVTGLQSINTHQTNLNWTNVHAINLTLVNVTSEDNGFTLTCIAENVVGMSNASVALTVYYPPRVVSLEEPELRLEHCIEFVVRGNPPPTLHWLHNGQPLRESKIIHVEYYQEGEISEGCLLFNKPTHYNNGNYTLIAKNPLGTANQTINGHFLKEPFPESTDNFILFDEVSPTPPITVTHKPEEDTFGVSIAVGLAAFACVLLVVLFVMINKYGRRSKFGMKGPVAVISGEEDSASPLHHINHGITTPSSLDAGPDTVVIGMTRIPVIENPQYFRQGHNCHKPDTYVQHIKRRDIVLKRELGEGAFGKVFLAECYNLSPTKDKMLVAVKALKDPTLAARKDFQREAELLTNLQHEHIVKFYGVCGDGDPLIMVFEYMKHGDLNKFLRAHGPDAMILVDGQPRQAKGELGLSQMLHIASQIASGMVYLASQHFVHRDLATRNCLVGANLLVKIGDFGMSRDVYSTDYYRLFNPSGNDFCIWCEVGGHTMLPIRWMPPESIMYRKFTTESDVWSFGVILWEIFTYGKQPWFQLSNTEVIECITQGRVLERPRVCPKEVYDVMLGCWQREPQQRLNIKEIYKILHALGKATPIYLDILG
The target is the same in assay [15]. The conditions noted are these: at 1 µM.
The target of assay [16] is T3, Tyrosine-protein kinase TXK (Homo sapiens) (UniProt P42681).
T3 sequence (whole entry): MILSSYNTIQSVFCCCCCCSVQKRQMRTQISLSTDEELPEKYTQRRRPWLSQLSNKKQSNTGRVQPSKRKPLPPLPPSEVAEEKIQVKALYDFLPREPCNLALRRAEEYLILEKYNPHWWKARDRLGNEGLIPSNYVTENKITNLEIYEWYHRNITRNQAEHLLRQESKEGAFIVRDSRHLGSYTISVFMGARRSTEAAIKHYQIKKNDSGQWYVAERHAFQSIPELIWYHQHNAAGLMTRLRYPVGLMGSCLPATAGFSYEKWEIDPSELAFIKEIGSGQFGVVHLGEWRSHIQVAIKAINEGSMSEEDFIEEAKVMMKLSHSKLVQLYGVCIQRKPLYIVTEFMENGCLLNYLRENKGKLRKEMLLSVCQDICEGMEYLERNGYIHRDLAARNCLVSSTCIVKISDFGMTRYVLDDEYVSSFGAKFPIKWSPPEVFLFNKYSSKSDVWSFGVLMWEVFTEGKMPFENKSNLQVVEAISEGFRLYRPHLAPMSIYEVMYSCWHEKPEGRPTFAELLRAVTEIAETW
The settings on record: at 0.1 µM.

For assay [17], the target named is T3, Tyrosine-protein kinase TXK (Homo sapiens). The conditions noted are these: at 1 µM.
Assay [18] has as its target Non-receptor tyrosine-protein kinase TYK2 (Homo sapiens) (UniProt P29597). The settings on record: at 0.1 µM.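 Further: each value is a mean of the inhibition readings.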
The target in assay [19] is T4, Dual specificity protein kinase TTK (Homo sapiens) (UniProt P33981).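 Further: reported figures are mean TTK inhibition at 1 µM.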
T4 sequence (whole entry): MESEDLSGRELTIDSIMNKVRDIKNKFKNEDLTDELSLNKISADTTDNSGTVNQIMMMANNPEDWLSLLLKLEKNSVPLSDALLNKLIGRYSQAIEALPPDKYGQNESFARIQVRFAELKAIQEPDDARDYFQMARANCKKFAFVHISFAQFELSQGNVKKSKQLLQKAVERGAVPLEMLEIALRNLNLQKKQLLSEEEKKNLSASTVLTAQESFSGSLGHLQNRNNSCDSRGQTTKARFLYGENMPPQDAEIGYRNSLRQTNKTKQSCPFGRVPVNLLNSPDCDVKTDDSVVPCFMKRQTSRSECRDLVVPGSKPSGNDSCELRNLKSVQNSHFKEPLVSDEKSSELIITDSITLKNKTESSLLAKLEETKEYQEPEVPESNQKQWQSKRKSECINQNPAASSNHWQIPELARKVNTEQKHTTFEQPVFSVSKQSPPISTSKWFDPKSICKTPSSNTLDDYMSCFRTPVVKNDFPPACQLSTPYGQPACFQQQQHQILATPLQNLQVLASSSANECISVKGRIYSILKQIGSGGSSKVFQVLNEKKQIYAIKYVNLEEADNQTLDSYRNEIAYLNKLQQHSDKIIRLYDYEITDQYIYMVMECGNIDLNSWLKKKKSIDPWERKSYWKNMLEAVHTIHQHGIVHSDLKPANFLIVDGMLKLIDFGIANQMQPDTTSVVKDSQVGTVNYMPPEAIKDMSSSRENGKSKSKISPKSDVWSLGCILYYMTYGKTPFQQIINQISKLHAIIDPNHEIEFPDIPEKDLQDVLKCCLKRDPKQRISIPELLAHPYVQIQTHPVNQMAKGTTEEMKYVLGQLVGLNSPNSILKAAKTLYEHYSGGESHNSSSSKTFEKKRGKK
The settings on record: at 1 µM.

Assay [20] addresses T5, Aurora kinase A (Homo sapiens) (UniProt O14965).
T5 sequence (whole entry): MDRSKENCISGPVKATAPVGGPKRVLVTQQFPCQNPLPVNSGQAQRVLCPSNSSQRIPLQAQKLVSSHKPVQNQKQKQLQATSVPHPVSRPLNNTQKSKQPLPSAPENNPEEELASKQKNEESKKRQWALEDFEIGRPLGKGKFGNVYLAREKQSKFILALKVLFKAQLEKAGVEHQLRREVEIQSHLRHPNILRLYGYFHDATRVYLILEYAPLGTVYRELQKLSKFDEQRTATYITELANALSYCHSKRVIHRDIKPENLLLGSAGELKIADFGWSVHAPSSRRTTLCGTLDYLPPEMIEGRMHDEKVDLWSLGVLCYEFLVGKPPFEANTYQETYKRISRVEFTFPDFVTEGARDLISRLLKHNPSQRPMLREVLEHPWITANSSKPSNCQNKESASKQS
The conditions noted are these: at 0.1 µM.

Non-receptor tyrosine-protein kinase TYK2 (Homo sapiens), sequence (P29597 whole entry): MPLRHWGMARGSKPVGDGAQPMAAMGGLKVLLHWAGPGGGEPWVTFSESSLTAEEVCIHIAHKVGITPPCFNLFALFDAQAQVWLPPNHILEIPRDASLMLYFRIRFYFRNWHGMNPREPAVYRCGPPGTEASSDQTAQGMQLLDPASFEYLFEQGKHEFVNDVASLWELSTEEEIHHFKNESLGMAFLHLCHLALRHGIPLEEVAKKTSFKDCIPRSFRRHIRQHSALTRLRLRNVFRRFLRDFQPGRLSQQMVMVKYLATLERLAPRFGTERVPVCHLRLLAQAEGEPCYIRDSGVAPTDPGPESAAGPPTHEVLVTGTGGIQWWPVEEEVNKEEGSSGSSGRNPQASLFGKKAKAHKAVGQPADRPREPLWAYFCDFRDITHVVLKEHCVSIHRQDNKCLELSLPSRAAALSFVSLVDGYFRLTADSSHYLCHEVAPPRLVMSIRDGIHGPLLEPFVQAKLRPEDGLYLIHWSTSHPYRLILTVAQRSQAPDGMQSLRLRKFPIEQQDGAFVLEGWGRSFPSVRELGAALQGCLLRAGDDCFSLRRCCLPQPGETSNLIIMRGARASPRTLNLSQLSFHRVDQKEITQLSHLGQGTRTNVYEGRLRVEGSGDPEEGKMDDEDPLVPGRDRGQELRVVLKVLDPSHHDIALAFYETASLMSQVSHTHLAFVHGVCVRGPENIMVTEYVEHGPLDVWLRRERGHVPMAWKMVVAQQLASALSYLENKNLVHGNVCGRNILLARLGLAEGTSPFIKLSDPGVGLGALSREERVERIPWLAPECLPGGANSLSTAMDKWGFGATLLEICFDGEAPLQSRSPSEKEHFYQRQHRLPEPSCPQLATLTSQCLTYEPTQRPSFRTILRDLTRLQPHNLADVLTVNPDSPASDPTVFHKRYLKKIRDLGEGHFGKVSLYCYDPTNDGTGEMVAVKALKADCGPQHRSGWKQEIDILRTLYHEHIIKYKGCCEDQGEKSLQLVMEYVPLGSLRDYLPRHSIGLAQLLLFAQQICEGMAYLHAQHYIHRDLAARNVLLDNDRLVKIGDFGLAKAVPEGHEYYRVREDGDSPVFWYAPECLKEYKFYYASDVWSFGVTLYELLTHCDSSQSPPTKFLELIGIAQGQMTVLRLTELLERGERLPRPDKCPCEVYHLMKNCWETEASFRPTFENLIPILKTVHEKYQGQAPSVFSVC
BDNF/NT-3 growth factors receptor (Homo sapiens), sequence (Q16620 32-822 limits assumed): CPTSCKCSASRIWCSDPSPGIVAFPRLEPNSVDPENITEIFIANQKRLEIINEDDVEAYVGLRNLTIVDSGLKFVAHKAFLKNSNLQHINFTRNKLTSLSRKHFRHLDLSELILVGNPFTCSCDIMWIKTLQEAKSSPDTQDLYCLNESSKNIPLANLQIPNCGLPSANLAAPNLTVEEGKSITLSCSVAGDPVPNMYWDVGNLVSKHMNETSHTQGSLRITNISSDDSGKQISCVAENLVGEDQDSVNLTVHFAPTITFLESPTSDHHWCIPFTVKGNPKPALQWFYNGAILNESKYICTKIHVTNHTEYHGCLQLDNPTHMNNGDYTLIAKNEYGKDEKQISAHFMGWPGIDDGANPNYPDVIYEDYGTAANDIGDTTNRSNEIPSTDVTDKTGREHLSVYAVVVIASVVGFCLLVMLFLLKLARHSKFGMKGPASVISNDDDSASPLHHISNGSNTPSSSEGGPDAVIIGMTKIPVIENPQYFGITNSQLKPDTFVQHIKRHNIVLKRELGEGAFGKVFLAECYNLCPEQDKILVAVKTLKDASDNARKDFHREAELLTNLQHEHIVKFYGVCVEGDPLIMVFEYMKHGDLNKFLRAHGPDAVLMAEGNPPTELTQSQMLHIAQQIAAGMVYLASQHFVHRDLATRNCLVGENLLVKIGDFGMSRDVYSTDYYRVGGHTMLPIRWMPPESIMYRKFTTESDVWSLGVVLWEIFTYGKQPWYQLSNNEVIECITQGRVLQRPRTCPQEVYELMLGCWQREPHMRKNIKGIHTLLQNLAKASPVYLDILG

Turning to `COc1cc(C)c(N(C)C(=O)CN(C)C)cc1Nc1nc(Nc2cccc(F)c2C(N)=O)c2cc[nH]c2n1`, the inhibition was 1.76% in [1]; -0.85% in assay [2]; 1.07% in assay [3]; 0.26% in [4]; 2.24% in assay [5]; 1.97% in [6]. Further, the inhibition amounted to 6.22% in [7]; 0.62% in [8]; 0.64% in assay [9]; 1.62% in [10]; 1.31% in assay [11]; 0.94% in assay [12]. For the same molecule, the inhibition in [13] is -2.87%; in [14], 1.87%; in [15], -1.19%; in assay [16], -1.41%; in assay [17] it was -0.09%; in [18], 0.02%. Moreover, the values for the inhibition in assay [19] and in [20] were 25.7% and -0.3%, respectively.

As for `COc1ccc2cc(-c3c(-c4ccncc4)nc(-c4ccc(S(C)(=O)=O)cc4C)n3C)ccc2c1`, the inhibition in [1] amounted to 0.26%; in assay [2] it was 4.38%; in assay [3], 5.26%; in assay [4], 75%; in assay [5], 78.7%; in assay [6], 4.94%. The inhibition in assay [7] amounted to 29.3%; in assay [8], 0.74%; in assay [9], 3.77%; in assay [10], 3.75%; in assay [11], 0.55%; in [12], 2.95%. The inhibition in [13] is 3.12%; in assay [14], 2.38%; in assay [15], 4.11%; in assay [16], 3.55%; in assay [17] it was 5.35%; in [18], -5.17%. Moreover, the inhibition in assay [19] turned out to be 8.65%; in [20], 2.7%.

In the case of `COc1cc(Nc2ncc3c(C)nc(-c4cccc(C(F)(F)F)c4)n3n2)cc(OC)c1OC`, the inhibition in [1] is -2.22%; in assay [2], 3.55%; in [3], 16.9%; in assay [4], 2.15%; in assay [5] it was 6.29%; in [6], 15.2%. For the same molecule, the inhibition was determined as 48.8% in assay [7]; 0.75% in assay [8]; 3.69% in [9]; 2.69% in assay [10]; 7.83% in [11]; 4.54% in assay [12]. The inhibition in assay [13] was 16.5%; in assay [14], 4.76%; in assay [15], 11%; in assay [16], 3.45%; in assay [17] it was 16.6%; in [18], -1.61%. Moreover, the inhibition stood at 14.4% in assay [19] and 2.65% in assay [20].

`COC(=O)Nc1nc2ccc(Sc3ccc(NC(=O)Nc4cc(C(F)(F)F)ccc4F)cc3)cc2[nH]1`: the inhibition was -0.54% in [1]; 3.34% in assay [2]; 5.46% in assay [3]; 21.1% in assay [4]; 70.7% in assay [5]; 2.15% in assay [6]. In addition, the inhibition in assay [7] came out at 25.3%; in assay [8] it was 0.06%; in assay [9] it was 1.64%; in [10] it was 62.7%; in [11], 83%; in assay [12], 15.1%. The inhibition in [13] was 71.8%; in [14] it was 15.5%; in assay [15] it was 69.5%; in assay [16], 3.58%; in assay [17], 4.98%; in assay [18], -0.72%. Besides, the inhibition in assay [19] stood at 8.33%; in assay [20], 1.16%.
